This is a sample that favours compounds with a hit; in the whole collection about 18% have one here.
IL1B secr inh: inflammasome signaling inhibition, IL-1 beta readout. THP-1 LPS/ATP IL-1B secretion, AlphaLISA, 16 h; active compounds read low. activity change, % at 57.5 µM. hit rate 4.7% among 360,000. AID 743279; in the data active = activity change below about -50%; inconclusive = mostly about -30% to -49%
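THP-1 cells pretreated 1 hr with compounds (up to 57.5 uM final), then stimulated with LPS (250 ng/mL final) plus ATP (1.25 mM final); secreted IL-1B measured by AlphaLISA after 16 hr, decreased signal indicating inhibition.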
Six1-Eya2 inh: Six1/Eya2 interaction inhibition. AlphaScreen GST-Six1/His-Eya2 binding, biochemical; active compounds read low. activity change, % (no concentration beside the values). hit rate 0.56% among 360,000. AID 651725; in the data active = activity change below about -65%; inconclusive = mostly about -30% to -63%
Target sequence (O00167 whole entry, looked up): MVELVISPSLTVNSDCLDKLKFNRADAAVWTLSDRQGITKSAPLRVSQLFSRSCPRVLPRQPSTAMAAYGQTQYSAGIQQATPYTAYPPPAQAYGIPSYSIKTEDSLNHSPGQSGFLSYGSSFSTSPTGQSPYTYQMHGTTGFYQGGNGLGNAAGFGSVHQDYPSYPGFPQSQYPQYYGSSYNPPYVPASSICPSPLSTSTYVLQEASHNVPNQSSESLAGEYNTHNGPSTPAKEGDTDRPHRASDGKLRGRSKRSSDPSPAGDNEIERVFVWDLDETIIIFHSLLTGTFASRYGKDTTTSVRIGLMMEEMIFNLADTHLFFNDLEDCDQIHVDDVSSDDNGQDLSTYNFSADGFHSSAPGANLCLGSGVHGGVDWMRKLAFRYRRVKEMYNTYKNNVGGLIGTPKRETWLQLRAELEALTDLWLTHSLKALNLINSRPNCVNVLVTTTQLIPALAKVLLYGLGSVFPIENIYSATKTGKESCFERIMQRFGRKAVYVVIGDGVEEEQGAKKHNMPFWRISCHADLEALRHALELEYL
Target sequence (Q15475 whole entry, looked up): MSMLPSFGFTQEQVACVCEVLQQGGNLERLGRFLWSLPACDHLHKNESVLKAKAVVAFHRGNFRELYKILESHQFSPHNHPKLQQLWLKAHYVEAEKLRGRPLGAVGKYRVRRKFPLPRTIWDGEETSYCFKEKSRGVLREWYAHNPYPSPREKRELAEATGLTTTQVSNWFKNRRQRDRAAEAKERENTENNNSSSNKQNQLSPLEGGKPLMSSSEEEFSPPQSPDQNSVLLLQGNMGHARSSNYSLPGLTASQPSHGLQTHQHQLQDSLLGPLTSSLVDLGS
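AlphaScreen with GST-Six1 and His-Eya2 (5X mix: 250 nM and 500 nM), glutathione donor and nickel acceptor beads; buffer 50 mM Tris pH 8.0, 300 mM NaCl, 1 mM TCEP; 1 h at 37 C in the dark.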
TDP1 block: TDP1 (human) enzyme inhibition | Q9NUW8 | recombinant TDP1, AlphaScreen DNA substrate cleavage | Potency, µM (series often up to 130 µM), hits mostly inhibitors | hit rate 0.28% among 350,000 | AID 485290; also: nearly all actives have a fitted effect of over 40% in size
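Enzyme-compound mixtures sat 15 min at room temperature, followed by a 5 min reaction with 15 nM final substrate and 10 min with AlphaScreen beads. Recombinant human Tdp1 was used at 1 nM final.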
CtBP-E1A inh: CtBP/E1A binding inhibition; AlphaScreen GST-E1A/His-CtBP binding, 1536-well; active compounds read low; activity change, % (concentration not given with the values); hit rate 0.49% among 340,000; in the data active = activity change below about -65%; inconclusive = mostly about -30% to -63%
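Protein mix (5X: 125 nM each GST-E1A, His-CtBP) was incubated with pinned compound 2 h at 37 deg C in dark, in 50 mM Tris pH 8.0 buffer with 300 mM NaCl. Glutathione donor and nickel acceptor beads followed; AlphaScreen signal read after 1 h.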
TDP1 cell noCPT: qHTS for Inhibitors of human tyrosyl-DNA phosphodiesterase 1 (TDP1): qHTS in cells in absence of CPT; AID 686978, 2013; Potency, µM (top dose mostly 46.2 µM), most hits filed as inhibitors; DT40 Tdp1-/- hTDP1 cells, no CPT, ATP luminescence, 48 h; hit rate 15% among 420,000; also: nearly all actives have a fitted effect of over 55% in size
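Growth kinetics read by CellTiter-Glo luminescence after ≥48 hr at 37 °C. Cells: DT40 Tdp1-/- stably carrying human TDP1, 400 per well, compound exposure in the absence of CPT (DMSO vehicle).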
DT40 TDP1 CPT: growth inhibition of DT40 Tdp1-/-;hTDP1 cells with camptothecin (screen for TDP1 inhibitors); chicken DT40 Tdp1-/-;hTDP1 cells + 20 nM CPT, ATP luminescence, 48 h; Potency, µM (doses to about 46.2 µM), most hits filed as inhibitors; hit rate 12% among 420,000; AID 686979; also: nearly all actives have a fitted effect of over 55% in size
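Chicken DT40 Tdp1-/- cells complemented with human TDP1, 400 cells/well, exposed to compounds plus 20 nM camptothecin for at least 48 h at 37 C; viability read as ATP content by CellTiter-Glo luminescence.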
Hits are given with their value; n = inactive; u = inconclusive; x = not tested or not shown. Unless noted, calls follow the shape of the dose curve; as a rule, active = well fitted curve in the direction sought with a large enough effect; inconclusive = small, poorly fitted or top-dose-only effect, or another doubt; inactive = no such curve, though single readings can be large; an effect the other way counts as inactive or inconclusive.

SMILES	IL1B secr inh	Six1-Eya2 inh	TDP1 block	CtBP-E1A inh	TDP1 cell noCPT	DT40 TDP1 CPT
CCOc1ccc(C(=O)NCC(=O)OCC(=O)N2CCC(C)CC2)cc1	n	n	n	n	n	n
COc1ccc(OCC(=O)Nc2ccccc2C(=O)N2CCOCC2)cc1	n	n	n	n	n	n
COCCNc1nc2cc(-c3ccccc3OC)sc2c(=O)n1C	n	n	x	n	13µM	18µM
Cc1c2ccccc2nc2c(F)c(NC(C)C)c(F)c(F)c12	-53.3	n	n	n	u	u
CCNc1nc2c(c(=O)n(Cc3ccccc3)c(=O)n2C)n1Cc1ccccc1	u	n	n	n	u	u
CCOCCCNC(=O)C(c1ccc(C)cc1)N(Cc1ccc2c(c1)OCO2)C(=O)c1ccc(NC(C)=O)cc1 (stereo not drawn)	x	x	n	x	u	15µM
COc1ccccc1C(=O)Nn1c(C2CCC2)nc2ccccc2c1=O	n	n	n	n	u	13µM
CCCN(CC1CC1)C(=O)COC(=O)c1oc2ccc(OCC)cc2c1C	n	n	n	x	6.5µM	n
COc1ccc(-n2c(-c3ccco3)nc3c(cnn3-c3ccc(C)cc3)c2=O)cc1	n	n	n	x	11.6µM	11.6µM
CN(c1ncnc2c1c(-c1ccccc1)cn2-c1ccc(F)cc1)C1CCCCC1	x	x	n	x	23µM	u
Cc1sc2ncnc(NCC(O)c3ccc([N+](=O)[O-])cc3)c2c1C (stereo not drawn)	-55	n	n	n	2.9µM	7.3µM
CC1=CC(C)(C)N2C(=O)C(=O)c3cc(OC(=O)c4ccco4)cc1c32	n	n	n	n	1.2µM	0.65µM
COc1ccc(CCNC(=O)CCSc2nc(-c3ccco3)cc(C(F)(F)F)n2)cc1OC	u	n	n	n	16µM	15µM
O=C(CC[C@H]1O[C@@H](n2cnc3c(NC(=O)c4ccccc4)ncnc32)[C@H](O)[C@@H]1O)NCc1nc2ccccc2[nH]1	n	n	x	n	n	n
O=C(CN1CCN(Cc2cccc(C(F)(F)F)c2)CC1)NCC(=O)Nc1ccc(F)c(F)c1F	n	n	x	n	u	u
Cc1nc2cccnc2n1-c1cccc(C(=O)N2CCN(c3ccc(Cl)cc3)CC2)c1	x	x	n	x	2.6µM	5.8µM
O=c1c2ccccc2nc(-c2ccccc2)n1CCCN1CCOCC1	n	n	n	n	n	n
CCc1ccc(NC(=O)C(C)OC(=O)c2ccc(NS(=O)(=O)c3ccc(C)c([N+](=O)[O-])c3)cc2)cc1 (stereo not drawn)	-76.7	n	n	n	u	u
COc1ccc(C2Nc3ccccc3C(=O)N2c2cccc3ccccc23)cc1COc1c(C)cccc1C (stereo not drawn)	x	x	n	x	2.8µM	3.2µM
CC1(C)Cc2nc3n[nH]c(N)c3cc2CO1	n	n	n	n	n	n
CCOc1ccccc1/C=C/c1onc(C)c1S(=O)(=O)N1CCC(C(=O)N2CCCCC2)CC1	x	x	n	x	21µM	16µM
O=C(NNCC(O)COc1ccccc1)c1ccccc1 (stereo not drawn)	n	n	n	n	n	n
COC(=O)Nc1ccc(S(=O)(=O)N2CCCC(C(=O)N3CCN(C)CC3)C2)cc1 (stereo not drawn)	n	n	n	n	n	n
O=C(CSc1nnc(Cc2cc(=O)[nH]c(=O)[nH]2)n1-c1ccc(Cl)cc1)NC1CCCC1	n	n	n	n	n	n
CCOC(=O)c1ccc(Nc2cc(C)nc(N3CCOCC3)n2)cc1	n	n	n	n	u	n
SMILES	IL1B secr inh	Six1-Eya2 inh	TDP1 block	CtBP-E1A inh	TDP1 cell noCPT	DT40 TDP1 CPT
COc1ccc(-c2csc(C(C)(O)c3cccnc3)n2)cc1 (stereo not drawn)	-65	n	x	n	21µM	16µM
CCOc1ccc(-c2[nH]ncc2-c2ccc(Cl)cc2)c(O)c1	n	n	x	x	u	16µM
CCOC(=O)c1c(C)nc(C)c(C(=O)OCC)c1-c1cccc([N+](=O)[O-])c1	n	n	x	n	u	n
COc1cc2[nH]c(=O)n(CCCC(=O)NCc3ccccc3)c(=O)c2cc1OC	x	x	n	x	n	n
O=C(Nc1ccc(Cl)cc1C(=O)Nc1ccc(Br)cn1)c1ccco1	n	n	n	n	u	u
Cc1cc(C)nc(N/N=C/C(Cl)=C/c2ccccc2)n1	-51	n	n	n	n	u
